From PubChem BioAssay AID651821 (The Scripps Research Institute Molecular Screening Center, 2012)
Out of some 370,000 compounds screened, about 4,700 (1.3%) were called active. The list comes from a sample in which actives are over-represented; it also holds similar structures and randomly drawn compounds. Unmarked numbers belong to inactive results.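 The calls were made as follows: active = inhibition above the plate cutoff, the mean of all test compounds on that plate plus 3 SD (cut at about 35% in these data); inactive = the rest.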

Test: binders of r(CAG) RNA repeats, primary screen, biochemical, fluorescence (AID 651821);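 also: 0% = DMSO alone and 100% = 100 µM mitoxantrone as full dye displacement; higher means more dye released from RNA so lower well fluorescence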
Conditions: r(CAG) RNA repeat, TO-PRO-1 dye displacement fluorescence; at 3 µM; active compounds read high

Row | Structure (SMILES) | inhibition
1 | CCCCNC(=O)C[C@@H]1C(=O)N(CCc2ccc(Cl)cc2)C2=CCCC[C@]21C(=O)OCC | 0.46%
2 | CC(=O)C1=C(C)N(Cc2ccccc2)C(=S)NC1c1cccc(Br)c1 (configuration not stated) | 3.69%
3 | O=C(O)c1cccc(NC(=O)c2cc(-c3cccc(Cl)c3)nc3ccccc23)c1 | 49.4% (active)
4 | CSC1=NN(c2ccccc2)CN(c2ccccc2)N1C | 0.22%
5 | CCCC[C@H]1C2CC(OC(=O)NCc3ccccc3)C(C2)[C@H]2CCCCN21 (some centres not stated) | 2.74%
6 | CCCCCCCCN1C(=O)[C@@H](CC(=O)NCc2ccccc2)C[C@@]2(C(=O)OC)C1=C[C@H](C(C)(C)C)O[C@@H]2C | 1.31%
7 | O=C(Nn1c(SCc2ccc([N+](=O)[O-])cc2)nc2ccccc2c1=O)c1ccc(F)cc1 | 25.7%
8 | CCCS(=O)(=O)Nc1c(C(=O)O)[nH]c2ccccc12 | 0.99%
9 | Cc1ccc(-n2c(SCC(=O)Nc3cccc4ccccc34)nnc2-c2ccco2)cc1 | 6.64%
10 | O=C(Nc1nnc(-c2ccccc2F)s1)c1ccccc1F | 0.79%
11 | O=C(NCc1cccs1)C1CCCN(S(=O)(=O)c2ccc([N+](=O)[O-])cc2)C1 (configuration not stated) | 1.56%
12 | CC1CC1C(=O)OCC(=O)c1c(N)n(C)c(=O)n(C)c1=O (configuration not stated) | -4.36%
13 | CN(C(=O)COC(=O)c1cc(-c2ccco2)nc2ccccc12)C1CCS(=O)(=O)C1 (configuration not stated) | 42.3% (active)
14 | CCCCCCCCN1C(=O)[C@@H](CC(=O)NCCCC)C[C@@]2(C(=O)OC)C1=C[C@H](C(C)(C)C)O[C@@H]2C | 0.05%
15 | CCCCC[C@@H]1C=C(C(=O)OCC)[C@H](c2ccccc2)N1S(=O)(=O)c1ccc(C)cc1 | 5.36%
16 | O=C(CCS(=O)(=O)c1ccccc1Cl)Nc1ccc(S(=O)(=O)Nc2ncccn2)cc1 | 2.17%
17 | N#Cc1ccccc1CN1C(=O)S/C(=C/c2cccn2-c2cccc(C(=O)O)c2)C1=O | 58.4% (active)
18 | CCOc1ccc(N(CC(=O)Nc2c(C)n(C)n(-c3ccccc3)c2=O)S(=O)(=O)c2ccc(Cl)s2)cc1 | 1.32%
19 | Cc1ccc(NC(=O)CCNC(=O)c2ccc([N+](=O)[O-])cc2)cc1S(=O)(=O)N1CCOCC1 | 1.24%
20 | C=C(Cl)COC(=O)C1C2C=CC(C2)C1C(=O)O (configuration not stated) | -2.82%
21 | COCCNC(=O)c1ccc2nc(Cc3ccc(OC)c(OC)c3)oc2c1 | -4.89%

Row | Structure (SMILES) | inhibition
22 | CC(=O)NC(c1ccccc1)c1nc(-c2cccc(C(C)C)c2)cs1 (configuration not stated) | 0.86%
23 | CC(=O)Nc1ccc(C(=O)CSc2nc3ccc(C)cc3[nH]2)cc1 | 14.5%
24 | Cc1c(C)c2cc3c4c(oc3c(C)c2oc1=O)CCCC4 | 5.96%
25 | O=C(CSc1nnc(-c2cccs2)n1Cc1ccco1)c1ccc2c(c1)OCO2 | 2.71%
26 | C=C(C)C#CC(Cc1ccccc1)NCC1CC1 (configuration not stated) | 0.83%
27 | CC(=O)Nc1nc2ncccn2c1-c1ccc(C(F)(F)F)cc1 | 0.83%
28 | CN1CCc2ccccc2C1Cc1ccccc1NC(=O)c1sc2ccccc2c1Cl (configuration not stated) | -0.7%
29 | CCn1cc(CN2CCCC(CNS(=O)(=O)Cc3ccccc3)C2)cn1 (configuration not stated) | 0.88%
30 | Cc1cc(Br)cn2c(Cc3ccccc3C(F)(F)F)c(-c3ccc(C#N)cc3)nc12 | 7.42%
31 | COC(=O)Cc1csc(/N=C/c2c(O)n(-c3cccc(C(F)(F)F)c3)c(=O)c3ccccc23)n1 | -0.9%
32 | Nn1c(SCC(=O)N2c3ccccc3Sc3ccccc32)nnc1-c1n[nH]c2c1CCC2 | 12.9%
33 | CC(C)[C@@H](C)/C=C/[C@@H](C)[C@H]1CC[C@@H]2[C@]1(C)CCC1[C@]23C=C[C@]2(C[C@@H](O)CC[C@]12C)N(c1ccc([N+](=O)[O-])cn1)O3 (some centres not stated) | 27.1%
34 | Cn1c2ccccc2c2cc(/C=C(\NC(=O)c3ccccc3)C(=O)NCC(=O)O)ccc21 | 35.8% (active)
35 | Cc1oc2c(C)c3oc(=O)c(CC(=O)N[C@@H](CC(C)C)C(=O)N[C@@H](Cc4ccccc4)C(=O)O)c(C)c3cc2c1C | 15.8%
36 | COc1cccc2sc(NNC(=O)c3nc4ccccc4s3)nc12 | 62.5% (active)
37 | CCCNC(=O)C1(C)CCN1C(=O)Cc1ccc(-c2ccccc2)cc1 (configuration not stated) | 0.2%
38 | Cc1[nH]c2ccccc2c1CC(=O)Nc1ccc(Nc2cccnc2)c(-c2cccc(Cl)c2)c1 | 14.1%
39 | Cc1cc(F)ccc1S(=O)(=O)Nc1ncnc2scc(-c3ccc(F)cc3)c12 | 40.3% (active)
40 | CC1CCCN(c2cccc3c2S(=O)(=O)N(Cc2ccc(F)cc2)[C@@H](C)[C@H](c2ccccc2)O3)C1 (some centres not stated) | 1.44%
41 | COC(=O)c1sccc1NC(=O)CSc1ccccc1NS(=O)(=O)c1cc(Cl)ccc1Cl | 59.2% (active)
42 | CCCCOCCCNC(=O)C[C@H]1C[C@@]2(C(=O)OC)C(=C[C@H](COCc3ccccc3)O[C@@H]2C)N(Cc2cccc3ccccc23)C1=O | 4.81%
